The results in this text go back to PubChem BioAssay (NCATS).

Assay [1] deals with Cytochrome P450 1A2 (Homo sapiens) (UniProt P05177). Put plainly: p450-cyp1a2 (AID 410; calls by dose curve; note: potency is the fitted concentration of half-maximal effect). The procedure, abridged:
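Human CYP1A2 (20nM) demethylated Luciferin-ME at its Km (100uM) in 100mM KPO4. After 10 min compound preincubation, NADPH regeneration ran the reaction 60 min at room temperature. Luciferin was read by luminescence, normalized to 57 uM furafylline.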

The target in assay [2] is Glucocorticoid receptor (Homo sapiens) (UniProt P04150). In words: GR-GFP Redistribution (AID 450;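 active = compounds whose dose series gives a full or clear partial fitted curve of increased nuclear translocation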; note: potency is the fitted concentration of half-maximal effect).
Glucocorticoid receptor (Homo sapiens), sequence (P04150 whole entry, looked up, the tested form may be a part): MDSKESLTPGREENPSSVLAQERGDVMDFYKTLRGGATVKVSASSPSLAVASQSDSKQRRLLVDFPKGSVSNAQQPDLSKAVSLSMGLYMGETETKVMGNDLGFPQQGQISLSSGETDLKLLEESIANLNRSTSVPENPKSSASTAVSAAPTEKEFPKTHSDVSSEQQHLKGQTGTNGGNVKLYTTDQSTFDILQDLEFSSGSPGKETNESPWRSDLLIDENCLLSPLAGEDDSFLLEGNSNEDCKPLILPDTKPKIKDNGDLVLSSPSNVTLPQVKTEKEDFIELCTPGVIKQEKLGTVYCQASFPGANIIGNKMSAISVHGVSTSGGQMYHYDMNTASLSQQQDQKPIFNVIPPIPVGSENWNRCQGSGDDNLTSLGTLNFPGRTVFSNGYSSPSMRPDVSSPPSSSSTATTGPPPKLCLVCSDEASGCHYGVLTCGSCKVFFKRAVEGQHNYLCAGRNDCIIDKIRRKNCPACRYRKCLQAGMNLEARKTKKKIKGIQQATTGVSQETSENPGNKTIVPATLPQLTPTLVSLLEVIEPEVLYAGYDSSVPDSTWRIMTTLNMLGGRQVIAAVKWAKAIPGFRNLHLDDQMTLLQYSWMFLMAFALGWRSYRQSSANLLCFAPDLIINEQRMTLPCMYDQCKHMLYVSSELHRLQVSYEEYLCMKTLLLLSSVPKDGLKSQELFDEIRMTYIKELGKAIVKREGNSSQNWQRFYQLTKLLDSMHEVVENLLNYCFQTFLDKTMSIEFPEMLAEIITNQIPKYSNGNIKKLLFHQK
Assay [3] shares this target. In words: GR-EFC Redistribution (AID 451; calls by dose curve; note: potency is the fitted concentration of half-maximal effect). Conditions: CHO-K1 GR-EFC translocation, beta-gal luminescence, 2 h. The procedure, abridged: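 CHO-K1 cells stably expressing nuclear-localized β-gal enzyme acceptor and GR fused C-terminally to the enzyme donor fragment; ligand-driven nuclear translocation restores β-gal by complementation. Compounds titrated up to 46 uM final, 2 h at 37 °C; luminescence read.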

In assay [4] the target is Mitogen-activated protein kinase 10 (Mus musculus) (UniProt Q61831). In words: JNK3 AlphaScreen Assay (AID 530; active = well fitted curve in either direction with a large enough effect, not every such curve was filed as active;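 note: kinase came from lysate of stimulated human HepG2 cells; signal reports phosphorylation of biotinylated GST-cJun 1-79 at Ser73 with 10 µM ATP; series mostly up to about 57 µM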). The procedure, abridged: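 JNK3 came from HepG2 lysates pre-activated with IL-1beta and TNF-alpha and phosphorylated biotinylated GST-cJun (1-79) at 10 uM ATP, pH 7.6, room temperature. Compounds were titrated. AlphaScreen signal used anti-phospho-cJun (Ser73) antibody.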
Background: Bead proximity is the source of the signal in Alpha formats.

In assay [5] the target is Cytochrome P450 2C9 (Homo sapiens) (UniProt P11712). Put plainly: qHTS Assay for Inhibitors and Substrates of Cytochrome P450 2C9 (AID 883). Note: nearly all actives have a fitted effect of over 60% in size. Note: potency is the fitted concentration of half-maximal effect. The procedure, abridged:
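Human CYP2C9 (10nM) hydroxylated Luciferin-H (100uM, at its KM) to luciferin in 25mM KPO4. Compound was preincubated 10 min at 37C, then NADPH regeneration started a 60 min reaction at 37C. Luminescence was read after detection reagent, normalized to 57uM sulphaphenazole.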

Assay [6] addresses Cytochrome P450 2D6 (Homo sapiens) (UniProt P10635). Put plainly: qHTS Assay for Inhibitors and Substrates of Cytochrome P450 2D6 (AID 891).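 Note: luciferin methyl ether substrate demethylated by CYP2D6 with NADPH regeneration; nearly all actives have a fitted effect of over 60% in size.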 An outline of the steps: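 Human CYP2D6 (5 nM) with 30 uM Luciferin-ME EGE (at Km) in 100 mM KPO4, compound preincubated 10 min, then NADPH regeneration system for 60 min at room temperature. Luciferin read by luminescence; normalized to 1.43 uM quinidine.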

The target of assay [7] is Cytochrome P450 2C19 (Homo sapiens) (UniProt P33261). Put plainly: qHTS Assay for Inhibitors and Substrates of Cytochrome P450 2C19 (AID 899). Note: nearly all actives have a fitted effect of over 60% in size. Note: potency is the fitted concentration of half-maximal effect. An outline of the steps: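 Human CYP2C19 (5nM) with Luciferin-H EGE at 10uM (its KM) in 50mM KPO4 was preincubated with compound for 10 min at 37C. NADPH regeneration started a 60 min 37C reaction. Luciferin was read by luminescence, normalized to 57uM ketoconazole.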
Cytochrome P450 2C19 (Homo sapiens), sequence (P33261 whole entry, looked up): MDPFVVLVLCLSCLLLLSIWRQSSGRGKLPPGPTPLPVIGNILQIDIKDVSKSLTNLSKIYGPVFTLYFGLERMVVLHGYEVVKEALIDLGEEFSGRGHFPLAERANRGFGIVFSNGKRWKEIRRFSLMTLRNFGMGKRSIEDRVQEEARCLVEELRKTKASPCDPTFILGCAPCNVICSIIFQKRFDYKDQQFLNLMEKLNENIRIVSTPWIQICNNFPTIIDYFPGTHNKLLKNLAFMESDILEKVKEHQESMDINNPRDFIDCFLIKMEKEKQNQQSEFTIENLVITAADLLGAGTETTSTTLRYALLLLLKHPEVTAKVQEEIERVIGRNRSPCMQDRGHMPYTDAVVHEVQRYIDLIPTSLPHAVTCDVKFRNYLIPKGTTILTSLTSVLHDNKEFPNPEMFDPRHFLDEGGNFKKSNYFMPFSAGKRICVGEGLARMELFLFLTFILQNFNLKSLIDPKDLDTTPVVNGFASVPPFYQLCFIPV
A general note: Quantitative high-throughput screening tests each substance at several concentrations.

The target in assay [8] is 3',5'-cyclic-AMP phosphodiesterase 4B (Homo sapiens) (UniProt Q07343). Put plainly: qHTS Assay for Inhibitors of PDE-IV (AID 607; active = well fitted activation curve with a large enough effect in the main read-out, with a control signal flat, not every such curve was filed as active). The procedure, abridged:
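ACTOne HEK293 cells carry a modified cAMP-gated CNG channel and express endogenous PDE4; plated 1000 cells/well, compounds up to 22.9 uM final. Membrane-potential dye fluorescence (ex 535/em 590) was read; parental cells received 10 uM forskolin + 100 uM RO 20-1724.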

The target of assay [9] is Cytochrome P450 3A4 (Homo sapiens) (UniProt P08684). In words: qHTS Assay for Inhibitors and Substrates of Cytochrome P450 3A4 (AID 884). Note: potency is the fitted concentration of half-maximal effect; nearly all actives have a fitted effect of over 50% in size. An outline of the steps:
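20 nM human CYP3A4 with 25 uM Luciferin-PPXE (at KM) in 200 mM KPO4, preincubated 10 min with compound; NADPH regeneration started a 60 min RT reaction. Luciferin detected by luminescence, normalized to 57 uM ketoconazole as full inhibition.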

For assay [10] the target is unchanged. Put plainly: qHTS Assay for Activators of Cytochrome P450 3A4 (AID 885). Note: nearly all actives have a fitted effect of over 65% in size. An outline of the steps:
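20nM CYP3A4 + 25uM Luciferin-PPXE (=KM), 200mM KPO4; cpd 10 min RT; NADPH regen, 60 min RT; stop w/ detection buffer, 20 min; luminescence. Normalized to 57 uM ketoconazole.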

The target in assay [11] is DNA dC->dU-editing enzyme APOBEC-3G (Homo sapiens) (UniProt Q9HC16). In words: qHTS for inhibitors of Vif-A3G interactions: Validation (AID 588379). An outline of the steps:
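HeLa cells stably expressing Vif and A3G-eYFP, 700 cells/well, incubated overnight at 37 deg C, then exposed to compound overnight at 37 deg C. Inhibition of Vif-mediated degradation read as increased yellow fluorescence (Ex 488/Em 500-530) by laser-scanning cytometry.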

Values without a mark were called inactive. Results filed as inconclusive are left out. Activity calls are given as the source filed them. Unless noted, calls come from the whole dose curve; as a rule, active = well fitted curve in the direction sought with a large enough effect; inconclusive = small, poorly fitted or top-dose-only effect, or another doubt; inactive = no such curve, though single readings can be large; an effect the other way counts as inactive or inconclusive. Where only a bound is given, the exact number is not on record here.

Cytochrome P450 1A2 (Homo sapiens), sequence (P05177 whole entry, looked up): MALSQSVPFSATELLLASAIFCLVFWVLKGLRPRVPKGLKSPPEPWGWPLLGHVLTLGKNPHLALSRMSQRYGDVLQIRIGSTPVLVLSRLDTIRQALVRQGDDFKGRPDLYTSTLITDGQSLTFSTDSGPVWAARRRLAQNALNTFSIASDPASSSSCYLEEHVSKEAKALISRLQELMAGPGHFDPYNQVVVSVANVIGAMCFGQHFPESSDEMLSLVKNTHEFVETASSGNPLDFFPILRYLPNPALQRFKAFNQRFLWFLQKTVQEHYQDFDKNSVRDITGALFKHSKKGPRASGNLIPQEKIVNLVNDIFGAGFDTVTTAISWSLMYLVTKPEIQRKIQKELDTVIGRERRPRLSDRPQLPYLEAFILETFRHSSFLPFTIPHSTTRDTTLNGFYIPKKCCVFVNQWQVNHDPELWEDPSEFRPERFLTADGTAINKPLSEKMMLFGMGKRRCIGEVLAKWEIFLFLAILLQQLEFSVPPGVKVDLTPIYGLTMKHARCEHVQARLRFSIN
Cytochrome P450 2D6 (Homo sapiens), sequence (P10635 whole entry, looked up): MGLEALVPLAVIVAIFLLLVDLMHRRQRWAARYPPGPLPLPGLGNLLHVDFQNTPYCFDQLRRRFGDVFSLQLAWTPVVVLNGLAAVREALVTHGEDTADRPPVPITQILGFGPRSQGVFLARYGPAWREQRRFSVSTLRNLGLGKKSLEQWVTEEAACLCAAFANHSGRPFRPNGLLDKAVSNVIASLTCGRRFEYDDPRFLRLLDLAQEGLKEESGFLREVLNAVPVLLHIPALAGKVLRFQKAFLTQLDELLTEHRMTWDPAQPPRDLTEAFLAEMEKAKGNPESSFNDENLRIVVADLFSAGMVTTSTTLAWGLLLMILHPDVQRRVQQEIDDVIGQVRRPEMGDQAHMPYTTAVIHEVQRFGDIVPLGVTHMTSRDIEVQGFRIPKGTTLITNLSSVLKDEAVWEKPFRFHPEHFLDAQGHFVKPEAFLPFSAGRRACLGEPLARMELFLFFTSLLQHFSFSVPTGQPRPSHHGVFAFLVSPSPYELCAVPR
3',5'-cyclic-AMP phosphodiesterase 4B (Homo sapiens), sequence (Q07343 whole entry, looked up): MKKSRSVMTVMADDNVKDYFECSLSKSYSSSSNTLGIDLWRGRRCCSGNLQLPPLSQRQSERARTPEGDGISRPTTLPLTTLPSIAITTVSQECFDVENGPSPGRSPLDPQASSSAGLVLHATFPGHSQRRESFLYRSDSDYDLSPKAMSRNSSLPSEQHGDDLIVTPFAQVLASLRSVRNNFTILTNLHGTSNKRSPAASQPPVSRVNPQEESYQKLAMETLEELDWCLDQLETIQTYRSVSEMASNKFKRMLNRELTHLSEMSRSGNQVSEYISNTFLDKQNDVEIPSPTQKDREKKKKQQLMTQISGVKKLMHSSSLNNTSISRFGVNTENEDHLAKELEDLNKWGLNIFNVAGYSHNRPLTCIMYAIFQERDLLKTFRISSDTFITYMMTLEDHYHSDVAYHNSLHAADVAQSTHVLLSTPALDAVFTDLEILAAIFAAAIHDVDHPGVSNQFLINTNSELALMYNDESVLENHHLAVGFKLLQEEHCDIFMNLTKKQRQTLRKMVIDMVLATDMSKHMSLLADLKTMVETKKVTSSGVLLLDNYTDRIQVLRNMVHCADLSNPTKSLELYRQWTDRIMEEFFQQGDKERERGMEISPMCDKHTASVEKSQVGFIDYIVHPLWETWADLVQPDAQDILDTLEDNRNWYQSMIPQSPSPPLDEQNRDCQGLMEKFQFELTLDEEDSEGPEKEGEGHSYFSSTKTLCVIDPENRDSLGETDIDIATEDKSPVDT
Cytochrome P450 2C9 (Homo sapiens), sequence (P11712 whole entry, looked up): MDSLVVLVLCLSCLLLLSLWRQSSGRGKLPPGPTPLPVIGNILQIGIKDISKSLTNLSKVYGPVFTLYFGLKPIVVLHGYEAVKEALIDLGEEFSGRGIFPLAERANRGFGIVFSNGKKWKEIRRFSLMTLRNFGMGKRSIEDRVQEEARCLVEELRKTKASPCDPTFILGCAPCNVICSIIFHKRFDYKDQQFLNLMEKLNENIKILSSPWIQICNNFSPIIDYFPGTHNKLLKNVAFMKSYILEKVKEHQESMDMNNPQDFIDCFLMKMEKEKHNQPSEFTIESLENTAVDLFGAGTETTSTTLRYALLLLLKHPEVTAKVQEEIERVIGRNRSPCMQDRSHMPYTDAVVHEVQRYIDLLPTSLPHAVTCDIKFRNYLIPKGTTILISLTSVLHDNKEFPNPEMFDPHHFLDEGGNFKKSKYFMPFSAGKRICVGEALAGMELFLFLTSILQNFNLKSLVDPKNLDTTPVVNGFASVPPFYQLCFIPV
Cytochrome P450 3A4 (Homo sapiens), sequence (P08684 whole entry, looked up): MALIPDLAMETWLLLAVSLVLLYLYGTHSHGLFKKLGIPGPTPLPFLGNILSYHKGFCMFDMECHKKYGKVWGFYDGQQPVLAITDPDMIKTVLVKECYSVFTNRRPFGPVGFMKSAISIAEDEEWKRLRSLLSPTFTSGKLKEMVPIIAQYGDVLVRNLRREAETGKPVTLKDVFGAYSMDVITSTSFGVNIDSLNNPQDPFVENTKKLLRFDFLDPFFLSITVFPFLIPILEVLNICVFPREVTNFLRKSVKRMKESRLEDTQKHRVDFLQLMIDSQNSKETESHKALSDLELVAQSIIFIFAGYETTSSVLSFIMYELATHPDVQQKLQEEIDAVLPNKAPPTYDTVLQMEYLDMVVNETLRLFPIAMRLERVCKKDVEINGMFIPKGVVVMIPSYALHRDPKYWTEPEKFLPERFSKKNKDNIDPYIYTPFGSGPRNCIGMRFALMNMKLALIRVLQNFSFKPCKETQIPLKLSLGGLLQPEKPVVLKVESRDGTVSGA
DNA dC->dU-editing enzyme APOBEC-3G (Homo sapiens), sequence (Q9HC16 whole entry, looked up): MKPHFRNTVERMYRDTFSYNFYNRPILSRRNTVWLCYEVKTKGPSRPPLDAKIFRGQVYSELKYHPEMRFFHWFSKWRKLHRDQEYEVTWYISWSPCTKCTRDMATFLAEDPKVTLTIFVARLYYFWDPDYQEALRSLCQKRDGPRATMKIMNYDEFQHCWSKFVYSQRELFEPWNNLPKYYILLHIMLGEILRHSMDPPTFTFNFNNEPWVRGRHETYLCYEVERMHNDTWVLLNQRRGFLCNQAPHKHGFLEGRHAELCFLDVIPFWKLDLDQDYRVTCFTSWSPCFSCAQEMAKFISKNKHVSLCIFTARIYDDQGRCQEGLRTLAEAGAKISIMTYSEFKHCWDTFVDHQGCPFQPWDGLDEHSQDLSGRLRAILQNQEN

For `CC1(C)CC[C@]2(C(=O)O)CC[C@]3(C)C(=CC[C@@H]4[C@@]5(C)CC[C@H](O)C(C)(C)[C@@H]5CC[C@@]43C)[C@@H]2C1`, the Potency result in assay [1], in [4], in [5], in assay [6] and in [7] was “inactive” each time. Also, the Potency in assay [2] and in [3] was > 46 µM in each case.
Consider `COc1ccc(-c2coc3ccc(O[C@@H]4O[C@@H](COC(C)=O)[C@@H](OC(C)=O)[C@@H](OC(C)=O)[C@H]4OC(C)=O)cc3c2=O)cc1`, for which the Potency entry in assay [1], in assay [4], in assay [8], in assay [6] and in [7] was “inactive” each time. In addition, the Potency in [2] and in assay [3] was > 46 µM in each case.
For the compound `O=c1c(O)c(-c2ccc(O)c(O)c2)oc2c(OC[C@H]3O[C@@H](O)[C@@H](O)[C@H](O)[C@@H]3O)c(O)cc(O)c12`, the Potency result in [1], in assay [8], in [5], in [6] and in [7] was “inactive” in each case. Further, the Potency in assay [2] and in [3] was > 46 µM each time.
Consider `C[C@H](O)[C@H](O)[C@@H](O)c1cnc2nc(N)[nH]c(=O)c2n1`, for which the Potency result in [1], in assay [4], in assay [5], in assay [6] and in [7] was “inactive” throughout. Moreover, the Potency in assay [2] and in assay [3] was > 46 µM in each case.
With `Cc1c(-c2ccccc2)oc2cc(O)ccc2c1=O`, the Potency in assay [1] was 0.251 µM (active); in assay [2], > 46 µM; in assay [3], > 46 µM; in assay [5], 2.51 µM (active); in assay [9] it was 15.8 µM (active); in assay [7], 0.126 µM (active). For the same compound, the Potency result in assay [10] and in [6] was “inactive” each time. Also, the compound was classed as inactive in assay [11].
`COc1ccc2c(c1)[C@]1(C)CCC[C@](C)(CO)[C@@H]1CC2`: the Potency in assay [1] is 15.8 µM (active); in assay [2], > 46 µM; in assay [5], 7.94 µM (active); in assay [7], 3.16 µM (active). The Potency entry in [4] and in assay [6] was “inactive” in each case.
Consider `CC(C)C[C@@H](CC(=O)N[C@@H](CCC(=O)O)CC(=O)O)NC(=O)[C@@H]1CNCC[C@H]1NC(=O)C[C@@H](NC(=O)C[C@H](CO)NC(=O)[C@@H]1CCCC[C@H]1N)C(C)C`, for which the Potency result in assay [1], in [4], in assay [8], in assay [5], in assay [6] and in assay [7] was “inactive” each time. For the same compound, in assay [3], the Potency was > 46 µM.
On to `NCCC[C@@H](CC(=O)N[C@@H]1CCCC[C@H]1C(=O)N[C@H](CC(=O)N[C@@H](CCC(=O)O)CC(=O)O)Cc1c[nH]c2ccccc12)NC(=O)C[C@H](Cc1c[nH]c2ccccc12)NC(=O)[C@@H]1CNCC[C@H]1N`, for which the Potency result in [1], in assay [4], in assay [8], in [5], in assay [6] and in [7] was “inactive” throughout. Besides, the Potency in [3] is > 46 µM.
On to `CC(C)[C@@H](CC(=O)N[C@@H]1CCCC[C@H]1C(=O)N[C@H](CC(=O)N[C@@H](CCC(=O)O)CC(=O)O)Cc1ccccc1)NC(=O)C[C@H](Cc1c[nH]c2ccccc12)NC(=O)[C@@H]1CCCC[C@H]1N`, for which the Potency entry in assay [1], in [4], in assay [8], in [5], in assay [6] and in assay [7] was “inactive” in each case. In addition, in [3], the Potency is > 46 µM.
Take `CC(C)[C@@H](CC(=O)N[C@@H]1CCNC[C@H]1C(=O)N[C@H](CC(=O)N[C@@H](CCC(=O)O)CC(=O)O)Cc1c[nH]c2ccccc12)NC(=O)C[C@H](Cc1ccccc1)NC(=O)[C@@H]1CNCC[C@H]1N`: the Potency in assay [1] was 31.6 µM (active); in assay [3] it was > 46 µM. The Potency result in assay [4], in assay [8], in assay [5], in assay [6] and in [7] was “inactive” each time.
In the case of `CC(C)[C@@H](CC(=O)N[C@@H]1CCNC[C@H]1C(=O)N[C@H](CC(=O)N[C@@H](CCC(=O)O)CC(=O)O)Cc1c[nH]c2ccccc12)NC(=O)C[C@H](Cc1c[nH]c2ccccc12)NC(=O)[C@@H]1CCCC[C@H]1N`, the Potency entry in assay [1], in assay [4], in assay [8], in assay [5], in [6] and in assay [7] was “inactive” throughout. Moreover, the Potency in assay [3] is > 46 µM.
For `CC(C)C[C@@H](CC(=O)N[C@@H](CCC(=O)O)CC(=O)O)NC(=O)[C@@H]1CNCC[C@H]1NC(=O)C[C@H](CCCN)NC(=O)C[C@H](CO)NC(=O)[C@@H]1CCCC[C@H]1N`, the Potency result in assay [1], in [4], in assay [8], in assay [5], in assay [6] and in [7] was “inactive” throughout. Further, the Potency in assay [3] is > 46 µM.
Regarding `NCCC[C@@H](CC(=O)N[C@@H]1CCNC[C@H]1C(=O)N[C@H](CC(=O)N[C@@H](CCC(=O)O)CC(=O)O)Cc1c[nH]c2ccccc12)NC(=O)C[C@H](CO)NC(=O)[C@@H]1CCCC[C@H]1N`, the Potency entry in assay [1], in assay [4], in assay [8], in assay [5], in [6] and in assay [7] was “inactive” throughout. The Potency in assay [3] is > 46 µM.
